From PubChem BioAssay (Tox21)
A number with no mark means an inactive call. Records with an inconclusive call do not appear. Where a call stands in place of a potency, no number is given. Active and inactive are the calls of the source. Calls come from the whole dose curve; as a rule, active = well fitted curve in the direction sought with a large enough effect in the repeat runs; inconclusive = weak or mixed curves; inactive = no such curve, though single readings can be large; an effect the other way counts as inactive or inconclusive.

Tests used:
[1] = A CellTox Green Cytotoxicity Assay to monitor cytotoxicity in HEK293 cells - 40 hour (AID 1224871); note: nearly all actives have a fitted effect of over 45% in size; note: potency is the fitted concentration of half-maximal effect
Outline: (§1)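 Dead-cell fluorescence measured kinetically: asymmetric cyanine dye, HEK293, 600 cells/well, 5 h settle, 23 nL cpd/DMSO, 37 C, reads 0–40 h every 8 h.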

[2] = qHTS RealTime-Glo MT Cell Viability Assay in HEK293 cells - 16 hour (AID 1224872); note: top concentration of the series differs between compounds; nearly all actives have a fitted effect of over 50% in size
Outline: (§2)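 Tox21 10K qHTS, HEK293, 600 cells/well, RealTime-Glo reagent co-dispensed with cells; 5 h preincubation, compound by pintool, 37 C, luminescence at 0–40 h.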

[3] = qHTS RealTime-Glo MT Cell Viability Assay in HepG2 cells - 8 hour (AID 1224873); note: nearly all actives have a fitted effect of over 55% in size
Outline: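 HepG2 cells mixed with RealTime-Glo MT reagents (NanoLuc plus cell-permeant prosubstrate) were seeded at 600 cells/well, incubated 5 h at 37 C/5% CO2, then pinned with compounds in DMSO; nonlytic luminescence tracked viability during 40 h treatment.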

[4] = qHTS RealTime-Glo MT Cell Viability Assay in HEK293 cells - 40 hour (AID 1224874); details: RealTime-Glo luminescence; max response: stronger effect = lower value; note: nearly all actives have a fitted effect of over 50% in size
Outline: (§3)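 600 HEK293 cells per well, dispensed already mixed with RealTime-Glo MT reagents. Compound dosing came 5 h later. The same wells were read for luminescence at 0, 8, 16, 24, 32 and 40 h of exposure at 37 C.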

[5] = A CellTox Green Cytotoxicity Assay to monitor cytotoxicity in HEK293 cells - 24 hour (AID 1224875); note: nearly all actives have a fitted effect of over 45% in size; note: potency is the fitted concentration of half-maximal effect; for activity change: series mostly up to about 77 µM
Outline: as §1

[6] = A CellTox Green Cytotoxicity Assay to monitor cytotoxicity in HepG2 cells - 16 hour (AID 1224876); note: nearly all actives have a fitted effect of over 45% in size
Outline: (§4)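 First, HepG2 cells (600/well) mixed with reagent were plated; second, after 5 h at 37 C they received compounds via pintool; third, fluorescence was measured at 0 h through 40 h at 8 h intervals.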

[7] = qHTS RealTime-Glo MT Cell Viability Assay in HepG2 cells - 32 hour (AID 1224877); note: nearly all actives have a fitted effect of over 55% in size
Outline: (§5)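 Cells + NanoLuc/prosubstrate dispensed (600 cells/well) → 5 h at 37 C/5% CO2 → compounds in DMSO transferred → 40 h incubation at 37 C, luminescence read at 0, 8, 16, 24, 32, 40 h.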

[8] = A CellTox Green Cytotoxicity Assay to monitor cytotoxicity in HepG2 cells - 24 hour (AID 1224878); note: nearly all actives have a fitted effect of over 45% in size
Outline: as §4

[9] = qHTS RealTime-Glo MT Cell Viability Assay in HEK293 cells - 0 hour (AID 1224880)
Outline: as §3

[10] = A CellTox Green Cytotoxicity Assay to monitor cytotoxicity in HEK293 cells - 32 hour (AID 1224881); note: nearly all actives have a fitted effect of over 40% in size; note: potency is the fitted concentration of half-maximal effect
Outline: as §1

[11] = A CellTox Green Cytotoxicity Assay to monitor cytotoxicity in HepG2 cells - 0 hour (AID 1224882); note: nearly all actives have a fitted effect of over 35% in size
Outline: as §4

[12] = A CellTox Green Cytotoxicity Assay to monitor cytotoxicity in HepG2 cells - 32 hour (AID 1224883); note: nearly all actives have a fitted effect of over 50% in size
Outline: as §4

[13] = A CellTox Green Cytotoxicity Assay to monitor cytotoxicity in HEK293 cells - 8 hour (AID 1224884); note: nearly all actives have a fitted effect of over 35% in size
Outline: as §1

[14] = qHTS RealTime-Glo MT Cell Viability Assay in HEK293 cells - 24 hour (AID 1224886); note: top concentration of the series differs between compounds; nearly all actives have a fitted effect of over 50% in size
Outline: as §2

[15] = qHTS RealTime-Glo MT Cell Viability Assay in HEK293 cells - 8 hour (AID 1224887)
Outline: as §3

[16] = A CellTox Green Cytotoxicity Assay to monitor cytotoxicity in HEK293 cells - 16 hour (AID 1224888); note: nearly all actives have a fitted effect of over 35% in size
Outline: as §1

[17] = qHTS RealTime-Glo MT Cell Viability Assay in HepG2 cells - 0 hour (AID 1224889); note: nearly all actives have a fitted effect of over 50% in size
Outline: as §5

[18] = A CellTox Green Cytotoxicity Assay to monitor cytotoxicity in HepG2 cells - 8 hour (AID 1224890); note: nearly all actives have a fitted effect of over 45% in size
Outline: as §4

[19] = qHTS RealTime-Glo MT Cell Viability Assay in HepG2 cells - 16 hour (AID 1224885); note: nearly all actives have a fitted effect of over 50% in size
Outline: as §5

[20] = A CellTox Green Cytotoxicity Assay to monitor cytotoxicity in HepG2 cells - 40 hour (AID 1224879); note: nearly all actives have a fitted effect of over 40% in size
Outline: as §4

## CCOC(=O)NCCC[Si](OCC)(OCC)OCC
[1]
  Potency: inactive
[2]
  Potency: inactive
[3]
  outcome: inactive
[4]
  max response: 4.72%
[5]
  Potency: inactive
[6]
  Potency: inactive
[7]
  Potency: inactive
[8]
  Potency: inactive
[9]
  outcome: inactive
[10]
  Potency: inactive
[11]
  Potency: inactive
[12]
  Potency: inactive
[13]
  Potency: inactive
[14]
  Potency: inactive
[15]
  Potency: inactive
[16]
  Potency: inactive
[17]
  Potency: inactive
[18]
  Potency: inactive

## CN(CCCN1c2ccccc2CCc2ccccc21)CC(=O)c1ccc(Cl)cc1
[1]
  Potency: inactive
[2]
  Potency: inactive
[3]
  outcome: inactive
[4]
  max response: -24.7%
[5]
  Potency: inactive
[6]
  Potency: inactive
[7]
  Potency: inactive
[8]
  Potency: inactive
[9]
  outcome: inactive
[10]
  Potency: inactive
[11]
  Potency: inactive
[13]
  Potency: inactive
[19]
  outcome: inactive
[14]
  Potency: inactive
[15]
  Potency: inactive
[16]
  Potency: inactive
[17]
  Potency: inactive

## O=C1CCCc2ccccc21
[1]
  Potency: inactive
[2]
  Potency: inactive
[3]
  outcome: inactive
[4]
  max response: 23.3%
[6]
  Potency: inactive
[7]
  Potency: inactive
[8]
  Potency: inactive
[20]
  Potency: inactive
[9]
  outcome: inactive
[10]
  Potency: inactive
[11]
  Potency: inactive
[12]
  Potency: inactive
[13]
  Potency: inactive
[19]
  outcome: inactive
[14]
  Potency: inactive
[15]
  Potency: inactive
[16]
  Potency: inactive
[17]
  Potency: inactive

## CC1=C(O)C(=O)OC1C (stereo unspecified)
[1]
  Potency: inactive
[2]
  Potency: inactive
[3]
  outcome: inactive
[4]
  max response: 1.31%
[5]
  Potency: inactive
[6]
  Potency: inactive
[7]
  Potency: inactive
[8]
  Potency: inactive
[9]
  outcome: inactive
[10]
  Potency: inactive
[11]
  Potency: inactive
[12]
  Potency: inactive
[19]
  outcome: inactive
[14]
  Potency: inactive
[15]
  Potency: inactive
[16]
  Potency: inactive
[17]
  Potency: inactive
[18]
  Potency: inactive

## COc1ccccc1N1CCN(CCCNc2cc(=O)n(C)c(=O)n2C)CC1
[1]
  Potency: inactive
[2]
  Potency: inactive
[3]
  outcome: inactive
[4]
  max response: -21.2%
[5]
  Potency: inactive
[6]
  Potency: inactive
[7]
  Potency: inactive
[8]
  Potency: inactive
[9]
  outcome: inactive
[10]
  Potency: inactive
[11]
  Potency: inactive
[12]
  Potency: inactive
[16]
  Potency: inactive
[17]
  Potency: inactive
[18]
  Potency: inactive

## COC(=O)c1ccc2cc(C(=O)OC)ccc2c1
[1]
  cytotoxicity increase: 3.01% [at 15.8 µM]
[2]
  activity change, negative = cytotoxicity: -1.54% [at 15.8 µM]
[3]
  viability change, negative = cytotoxic: 6.16% [at 15.8 µM]
[4]
  max response: -1.06%
[5]
  activity change: 4.58% [at 15.8 µM, stronger effect = higher value]
[6]
  cytotoxicity increase: -13.5% [at 15.8 µM]
[7]
  activity change, negative = cytotoxic: 0.0732% [at 15.8 µM]
[8]
  cytotoxicity: -14.4% [at 15.8 µM]
[9]
  activity change, negative = cytotoxicity: 3.21% [at 15.8 µM]
[10]
  cytotoxicity increase: 1.19% [at 15.8 µM]
[11]
  cytotoxicity: -8.67% [at 15.8 µM]
[12]
  cytotoxicity increase: -17.5% [at 15.8 µM]
[13]
  cytotoxicity increase: -0.0057% [at 15.8 µM]
[14]
  activity change, negative = cytotoxicity: -1.22% [at 15.8 µM]
[15]
  activity change, negative = cytotoxicity: 0.421% [at 15.8 µM]
[16]
  activity change: 2.83% [at 15.8 µM, stronger effect = higher value]
[17]
  activity change, negative = cytotoxicity: 9.21% [at 15.8 µM]

## Clc1cccc(-c2cc(Cl)cc(Cl)c2)c1
[1]
  Potency: 37.5 µM (active)
[2]
  Potency: inactive
[3]
  outcome: inactive
[4]
  max response: -9.77%
[5]
  Potency: 42.1 µM (active)
[6]
  Potency: inactive
[7]
  Potency: inactive
[9]
  outcome: inactive
[10]
  Potency: 42.1 µM (active)
[11]
  Potency: inactive
[19]
  outcome: inactive
[14]
  Potency: inactive
[15]
  Potency: inactive
[17]
  Potency: inactive
[18]
  Potency: inactive

## CC(C)(C)c1cccc(O)c1
[1]
  Potency: inactive
[2]
  Potency: inactive
[3]
  outcome: inactive
[4]
  max response: -6.86%
[5]
  Potency: inactive
[6]
  Potency: inactive
[7]
  Potency: inactive
[9]
  outcome: inactive
[10]
  Potency: inactive
[11]
  Potency: inactive
[13]
  Potency: inactive
[19]
  outcome: inactive
[14]
  Potency: inactive
[15]
  Potency: inactive
[16]
  Potency: inactive
[17]
  Potency: inactive
[18]
  Potency: inactive

## C1CSCCS1
[1]
  Potency: inactive
[2]
  Potency: inactive
[3]
  outcome: inactive
[4]
  max response: -4.02%
[5]
  Potency: inactive
[6]
  Potency: inactive
[7]
  Potency: inactive
[8]
  Potency: inactive
[9]
  outcome: inactive
[10]
  Potency: inactive
[11]
  Potency: inactive
[12]
  Potency: inactive
[13]
  Potency: inactive
[19]
  outcome: inactive
[14]
  Potency: inactive
[15]
  Potency: inactive
[16]
  Potency: inactive
[17]
  Potency: inactive
[18]
  Potency: inactive

## OCCN(CCO)CCN(CCO)CCO
[1]
  Potency: inactive
[2]
  Potency: inactive
[3]
  outcome: inactive
[4]
  max response: -1.3%
[6]
  Potency: inactive
[7]
  Potency: inactive
[8]
  Potency: inactive
[20]
  Potency: inactive
[9]
  outcome: inactive
[10]
  Potency: inactive
[11]
  Potency: inactive
[12]
  Potency: inactive
[13]
  Potency: inactive
[19]
  outcome: inactive
[14]
  Potency: inactive
[15]
  Potency: inactive
[16]
  Potency: inactive
[17]
  Potency: inactive

## O=c1[nH]c(=O)n([C@H]2C[C@H](O)[C@@H](CO)O2)cc1C(F)(F)F
[1]
  Potency: inactive
[2]
  Potency: inactive
[3]
  outcome: inactive
[4]
  max response: -15%
[5]
  Potency: inactive
[6]
  Potency: inactive
[7]
  Potency: inactive
[8]
  Potency: inactive
[9]
  outcome: inactive
[10]
  Potency: inactive
[11]
  Potency: inactive
[12]
  Potency: inactive
[13]
  Potency: inactive
[14]
  Potency: inactive
[15]
  Potency: inactive
[16]
  Potency: inactive
[17]
  Potency: inactive
[18]
  Potency: inactive

## Cc1onc(-c2ccccc2)c1C(=O)Cl
[1]
  Potency: inactive
[2]
  Potency: inactive
[3]
  outcome: inactive
[4]
  max response: 5.64%
[5]
  Potency: inactive
[7]
  Potency: inactive
[9]
  outcome: inactive
[10]
  Potency: inactive
[11]
  Potency: inactive
[13]
  Potency: inactive
[19]
  outcome: inactive
[14]
  Potency: inactive
[15]
  Potency: inactive
[16]
  Potency: inactive
[17]
  Potency: inactive

## NC(=O)Cc1cccc(C(=O)c2ccccc2)c1N
[1]
  Potency: inactive
[2]
  Potency: inactive
[3]
  outcome: inactive
[4]
  max response: -24.1%
[5]
  Potency: inactive
[6]
  Potency: inactive
[7]
  Potency: inactive
[8]
  Potency: inactive
[9]
  outcome: inactive
[10]
  Potency: inactive
[11]
  Potency: inactive
[12]
  Potency: inactive
[15]
  Potency: inactive
[16]
  Potency: inactive
[17]
  Potency: inactive
[18]
  Potency: inactive

## Nc1cccc(S(=O)(=O)O)c1
[1]
  Potency: inactive
[2]
  Potency: inactive
[3]
  outcome: inactive
[4]
  max response: 3%
[5]
  Potency: inactive
[6]
  Potency: inactive
[7]
  Potency: inactive
[8]
  Potency: inactive
[9]
  outcome: inactive
[10]
  Potency: inactive
[11]
  Potency: inactive
[12]
  Potency: inactive
[13]
  Potency: inactive
[14]
  Potency: inactive
[15]
  Potency: inactive
[16]
  Potency: inactive
[17]
  Potency: inactive

## O=C1CCN(c2ccccc2)N1
[1]
  Potency: inactive
[2]
  Potency: inactive
[3]
  outcome: inactive
[4]
  max response: 4.28%
[5]
  Potency: inactive
[6]
  Potency: inactive
[7]
  Potency: inactive
[8]
  Potency: inactive
[9]
  outcome: inactive
[10]
  Potency: inactive
[11]
  Potency: inactive
[12]
  Potency: inactive
[19]
  outcome: inactive
[14]
  Potency: inactive
[15]
  Potency: inactive
[16]
  Potency: inactive
[17]
  Potency: inactive
[18]
  Potency: inactive
